# Results taken from PMC7862700, “An all-to-all approach to the identification of sequence-specific readers for epigenetic DNA modifications on cytosine”.
# Key:
# Assay in all cases: DAPPL (digital affinity profiling via proximity ligation, sequencing); 10 mM Tris-HCl pH 7.5, 50 mM NaCl, 1 mM DTT, 4% glycerol, room temperature, 30 min; GST-TFs on glutathione beads, 16-mer random dsDNA library, 0.1% formaldehyde crosslink after washing; high values mean tight binding
# FEV = target: T1, FEV (Homo sapiens, UniProt Q99581 1-238); settings: protein: recombinant; tags: N-terminal GST; dsDNA, one strand shown
# T1 sequence: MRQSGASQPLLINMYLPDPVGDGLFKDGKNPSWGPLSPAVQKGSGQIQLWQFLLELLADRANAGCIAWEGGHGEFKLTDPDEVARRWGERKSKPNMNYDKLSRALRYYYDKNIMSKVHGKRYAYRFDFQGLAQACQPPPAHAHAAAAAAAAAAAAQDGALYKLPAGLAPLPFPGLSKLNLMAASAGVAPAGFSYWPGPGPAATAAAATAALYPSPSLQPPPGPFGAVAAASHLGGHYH
# Outline: (§1)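 Human transcription factors carrying a GST fusion were produced in yeast, bound to glutathione beads, tagged with DNA barcodes and pooled together with a tag-only sample. Each pool was held with 200 nmole of a random double-stranded 16-mer DNA library in Tris/NaCl/DTT/glycerol buffer for 30 min at room temperature, then washed, crosslinked in 0.1% formaldehyde, proximity-ligated with BsaI/T4 ligase (1 h, 37 °C), PCR-amplified and sequenced on an Illumina NextSeq500. Binding signal is the read frequency of each hexamer for a given factor divided by its frequency in the tag-only sample.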
# ETV5 = ETV5 (Homo sapiens, UniProt P41161 1-510); settings: protein: recombinant; tags: N-terminal GST; dsDNA, one strand shown
# Chain of ETV5 (P41161 whole entry): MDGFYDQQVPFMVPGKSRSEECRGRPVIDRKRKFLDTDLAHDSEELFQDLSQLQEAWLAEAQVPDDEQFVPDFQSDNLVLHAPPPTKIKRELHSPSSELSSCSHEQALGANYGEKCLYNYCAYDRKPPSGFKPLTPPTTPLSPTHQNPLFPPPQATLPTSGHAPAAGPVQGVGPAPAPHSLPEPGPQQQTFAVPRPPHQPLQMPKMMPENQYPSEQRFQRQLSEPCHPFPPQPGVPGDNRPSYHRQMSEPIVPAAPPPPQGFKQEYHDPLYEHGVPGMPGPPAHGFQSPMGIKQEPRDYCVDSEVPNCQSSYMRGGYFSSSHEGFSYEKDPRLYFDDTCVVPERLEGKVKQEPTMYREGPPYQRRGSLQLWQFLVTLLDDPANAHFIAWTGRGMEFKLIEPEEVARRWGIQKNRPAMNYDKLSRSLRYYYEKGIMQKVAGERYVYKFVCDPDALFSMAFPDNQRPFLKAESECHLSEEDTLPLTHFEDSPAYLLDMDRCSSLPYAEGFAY
# Outline: as §1
# HSF1 = HSF1 (Homo sapiens, UniProt Q00613 1-529); settings: protein: recombinant; tags: N-terminal GST; chain copies: 3; dsDNA, one strand shown
# Chain of HSF1 (Q00613 whole entry): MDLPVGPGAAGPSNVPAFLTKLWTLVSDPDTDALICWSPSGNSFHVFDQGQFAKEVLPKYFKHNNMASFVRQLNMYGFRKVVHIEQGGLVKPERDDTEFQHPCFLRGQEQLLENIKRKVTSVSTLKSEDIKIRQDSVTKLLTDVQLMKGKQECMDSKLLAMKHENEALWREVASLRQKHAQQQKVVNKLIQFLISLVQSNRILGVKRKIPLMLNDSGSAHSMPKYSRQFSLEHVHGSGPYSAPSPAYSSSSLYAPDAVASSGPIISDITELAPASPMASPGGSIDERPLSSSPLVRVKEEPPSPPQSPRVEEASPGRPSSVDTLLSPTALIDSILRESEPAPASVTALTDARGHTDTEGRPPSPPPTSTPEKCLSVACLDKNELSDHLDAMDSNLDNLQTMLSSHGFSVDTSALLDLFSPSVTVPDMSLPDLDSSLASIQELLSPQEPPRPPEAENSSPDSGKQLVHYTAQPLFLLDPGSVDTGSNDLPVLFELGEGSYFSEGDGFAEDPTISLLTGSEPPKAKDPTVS
# Outline: as §1
# SPIC = target: T2, SPIC (Homo sapiens, UniProt Q8N5J4 1-248); settings: protein: recombinant; tags: N-terminal GST; dsDNA, one strand shown
# T2 sequence: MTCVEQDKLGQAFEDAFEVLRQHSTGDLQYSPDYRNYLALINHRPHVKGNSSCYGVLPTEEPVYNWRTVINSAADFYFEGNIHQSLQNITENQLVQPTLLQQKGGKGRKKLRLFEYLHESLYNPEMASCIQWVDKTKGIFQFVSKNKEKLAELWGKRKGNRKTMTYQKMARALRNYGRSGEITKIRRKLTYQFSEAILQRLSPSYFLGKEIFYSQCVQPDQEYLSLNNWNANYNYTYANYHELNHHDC
# Outline: as §1
# ELF4 = ELF4 (Homo sapiens, UniProt Q99607 1-663); settings: protein: recombinant; tags: N-terminal GST; dsDNA, one strand shown
# Chain of ELF4 (Q99607 whole entry): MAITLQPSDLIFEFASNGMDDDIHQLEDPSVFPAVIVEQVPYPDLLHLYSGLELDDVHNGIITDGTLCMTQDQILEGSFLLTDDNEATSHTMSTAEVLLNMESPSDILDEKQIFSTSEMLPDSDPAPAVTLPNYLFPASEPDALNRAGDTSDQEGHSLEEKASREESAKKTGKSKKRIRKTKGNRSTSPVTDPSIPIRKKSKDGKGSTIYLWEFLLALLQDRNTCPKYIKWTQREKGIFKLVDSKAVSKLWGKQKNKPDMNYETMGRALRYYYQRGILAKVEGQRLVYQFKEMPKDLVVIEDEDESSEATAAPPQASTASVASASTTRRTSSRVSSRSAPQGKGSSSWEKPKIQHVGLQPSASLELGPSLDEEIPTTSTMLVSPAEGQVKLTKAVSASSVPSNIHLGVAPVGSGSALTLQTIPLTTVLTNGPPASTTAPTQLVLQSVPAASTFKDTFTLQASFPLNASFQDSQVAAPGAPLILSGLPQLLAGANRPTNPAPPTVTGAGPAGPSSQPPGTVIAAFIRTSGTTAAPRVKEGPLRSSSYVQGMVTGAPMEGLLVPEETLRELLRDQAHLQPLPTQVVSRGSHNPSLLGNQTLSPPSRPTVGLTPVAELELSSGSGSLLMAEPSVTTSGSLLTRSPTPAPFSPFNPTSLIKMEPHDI
# Outline: as §1
# ELK4 = target: T3, ELK4 (Homo sapiens, UniProt P28324-2 1-405); settings: protein: recombinant; tags: N-terminal GST; dsDNA, one strand shown
# T3 sequence: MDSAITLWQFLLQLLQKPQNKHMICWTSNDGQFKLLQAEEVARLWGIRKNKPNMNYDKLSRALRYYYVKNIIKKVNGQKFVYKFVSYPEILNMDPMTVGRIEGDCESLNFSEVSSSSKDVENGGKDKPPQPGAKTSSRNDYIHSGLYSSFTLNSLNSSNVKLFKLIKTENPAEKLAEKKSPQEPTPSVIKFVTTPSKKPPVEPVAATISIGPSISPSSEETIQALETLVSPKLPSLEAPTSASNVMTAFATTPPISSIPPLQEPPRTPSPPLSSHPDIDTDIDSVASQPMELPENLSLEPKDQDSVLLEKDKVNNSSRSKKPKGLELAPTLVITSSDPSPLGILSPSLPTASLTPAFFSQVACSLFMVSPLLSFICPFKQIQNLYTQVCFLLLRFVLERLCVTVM
# Outline: as §1
# ETV2 = target: T4, ETV2 (Homo sapiens, UniProt O00321 1-342); settings: protein: recombinant; tags: N-terminal GST; dsDNA, one strand shown
# T4 sequence: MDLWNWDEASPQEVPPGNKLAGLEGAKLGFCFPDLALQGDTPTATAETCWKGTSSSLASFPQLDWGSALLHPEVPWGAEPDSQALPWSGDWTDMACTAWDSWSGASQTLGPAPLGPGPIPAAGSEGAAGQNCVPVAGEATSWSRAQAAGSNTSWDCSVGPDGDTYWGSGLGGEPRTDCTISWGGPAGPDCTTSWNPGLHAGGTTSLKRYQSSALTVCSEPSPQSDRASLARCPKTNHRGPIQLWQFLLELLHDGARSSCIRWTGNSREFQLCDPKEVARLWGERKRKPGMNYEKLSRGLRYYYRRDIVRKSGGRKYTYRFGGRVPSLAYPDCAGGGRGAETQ
# Outline: as §1
# ELF3 = target: T5, ELF3 (Homo sapiens, UniProt P78545 1-371); settings: protein: recombinant; tags: N-terminal GST; dsDNA, one strand shown
# T5 sequence: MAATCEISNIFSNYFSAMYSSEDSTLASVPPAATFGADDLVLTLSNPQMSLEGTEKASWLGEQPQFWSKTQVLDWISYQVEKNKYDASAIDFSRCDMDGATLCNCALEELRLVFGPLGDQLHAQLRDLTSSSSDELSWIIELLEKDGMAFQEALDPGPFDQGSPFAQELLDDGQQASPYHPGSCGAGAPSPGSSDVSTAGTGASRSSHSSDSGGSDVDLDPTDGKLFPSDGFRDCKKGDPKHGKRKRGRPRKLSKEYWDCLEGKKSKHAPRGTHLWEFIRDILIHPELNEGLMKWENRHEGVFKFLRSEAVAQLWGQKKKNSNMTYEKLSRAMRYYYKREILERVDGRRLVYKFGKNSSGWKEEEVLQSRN
# Outline: as §1
# CRX = CRX (Homo sapiens, UniProt O43186 1-299); settings: protein: recombinant; tags: N-terminal GST; dsDNA, one strand shown
# Chain of CRX (O43186 whole entry): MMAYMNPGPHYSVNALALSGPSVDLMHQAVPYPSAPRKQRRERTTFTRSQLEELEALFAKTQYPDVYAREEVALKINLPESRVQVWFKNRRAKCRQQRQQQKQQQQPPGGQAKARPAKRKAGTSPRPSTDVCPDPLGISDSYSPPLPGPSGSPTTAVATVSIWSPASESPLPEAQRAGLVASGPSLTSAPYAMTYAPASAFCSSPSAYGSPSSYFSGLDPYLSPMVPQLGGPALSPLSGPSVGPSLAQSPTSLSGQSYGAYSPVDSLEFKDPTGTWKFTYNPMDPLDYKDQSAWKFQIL
# Outline: as §1
# ETV1 = ETV1 (Homo sapiens, UniProt P50549 1-477); settings: protein: recombinant; tags: N-terminal GST; dsDNA, one strand shown
# Chain of ETV1 (P50549 whole entry): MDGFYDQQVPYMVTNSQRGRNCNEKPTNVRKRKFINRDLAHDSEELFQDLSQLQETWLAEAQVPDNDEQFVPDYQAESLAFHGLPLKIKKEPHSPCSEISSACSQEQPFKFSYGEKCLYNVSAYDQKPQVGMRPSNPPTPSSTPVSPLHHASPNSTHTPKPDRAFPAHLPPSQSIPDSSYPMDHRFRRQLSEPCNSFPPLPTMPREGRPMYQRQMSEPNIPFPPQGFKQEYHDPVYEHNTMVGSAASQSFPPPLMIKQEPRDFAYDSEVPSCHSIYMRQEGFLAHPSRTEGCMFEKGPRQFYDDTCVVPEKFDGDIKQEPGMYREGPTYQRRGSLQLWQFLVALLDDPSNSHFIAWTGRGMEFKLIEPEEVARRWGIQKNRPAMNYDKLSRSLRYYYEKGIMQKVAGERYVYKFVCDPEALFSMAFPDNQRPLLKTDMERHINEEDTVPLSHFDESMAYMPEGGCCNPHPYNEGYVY
# Outline: as §1
sequence,measurement,setting,value
TCTTCC,binding signal,FEV,"2.55 fold enrichment (6-mer frequency, TF over GST control)"
same,binding signal,ETV5,"2.85 fold enrichment (6-mer frequency, TF over GST control)"
same,binding signal,HSF1,"1.69 fold enrichment (6-mer frequency, TF over GST control)"
same,binding signal,SPIC,"2.31 fold enrichment (6-mer frequency, TF over GST control)"
same,binding signal,ELF4,"2.35 fold enrichment (6-mer frequency, TF over GST control)"
same,binding signal,ELK4,"2.38 fold enrichment (6-mer frequency, TF over GST control)"
same,binding signal,ETV2,"2.61 fold enrichment (6-mer frequency, TF over GST control)"
same,binding signal,ELF3,"2.33 fold enrichment (6-mer frequency, TF over GST control)"
same,binding signal,CRX,"1.34 fold enrichment (6-mer frequency, TF over GST control)"
same,binding signal,ETV1,"2.62 fold enrichment (6-mer frequency, TF over GST control)"
